Measured values: PubChem BioAssay (NCATS)
A number with no mark means an inactive call. Results filed as inconclusive are left out. Activity calls are given as the source filed them. Unless noted, calls come from the whole dose curve; as a rule, active = well fitted curve in the direction sought with a large enough effect; inconclusive = small, poorly fitted or top-dose-only effect, or another doubt; inactive = no such curve, though single readings can be large; an effect the other way counts as inactive or inconclusive.

Assays:
[1] = target: Lysosomal acid glucosylceramidase (Homo sapiens) (UniProt P04062); experiment: Glucocerebrosidase-p2 (AID 348; in the data active = potency below about 10 µM; note: potency is the fitted concentration of half-maximal effect); details: purified GBA, blue fluorogenic substrate, 40 min
Lysosomal acid glucosylceramidase (Homo sapiens), sequence (P04062 whole entry, looked up): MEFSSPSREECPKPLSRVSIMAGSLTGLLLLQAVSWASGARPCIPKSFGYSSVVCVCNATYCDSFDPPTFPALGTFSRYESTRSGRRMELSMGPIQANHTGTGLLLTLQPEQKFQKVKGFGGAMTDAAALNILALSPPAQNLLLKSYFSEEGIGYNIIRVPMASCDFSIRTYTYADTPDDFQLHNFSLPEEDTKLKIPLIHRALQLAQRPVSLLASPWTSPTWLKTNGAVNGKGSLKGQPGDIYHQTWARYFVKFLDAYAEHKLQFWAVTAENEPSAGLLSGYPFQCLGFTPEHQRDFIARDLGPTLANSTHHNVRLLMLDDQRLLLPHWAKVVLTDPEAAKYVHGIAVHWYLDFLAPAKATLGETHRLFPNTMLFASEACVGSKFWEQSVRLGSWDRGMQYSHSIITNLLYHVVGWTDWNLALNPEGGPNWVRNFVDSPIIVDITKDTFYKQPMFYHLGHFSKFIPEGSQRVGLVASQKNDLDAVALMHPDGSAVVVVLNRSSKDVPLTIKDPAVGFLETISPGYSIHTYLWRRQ
In short: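 Compounds titrated from 0.6 nM upwards against 0.2 nM enzyme in pH 5.9 citric acid/KH2PO4, taurocholate, tween-20; blue fluorogenic substrate 80 uM, 40 min room temperature, stopped and read Ex 365/Em 440 for AC50.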

[2] = target: Cytochrome P450 1A2 (Homo sapiens) (UniProt P05177); experiment: p450-cyp1a2 (AID 410; calls by dose curve; note: potency is the fitted concentration of half-maximal effect;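 for activity change, negative = inhibition: -100% = full effect of reference inhibitor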); details: recombinant CYP1A2, luciferin-ME demethylation, luminescence; series mostly up to 57 µM
Cytochrome P450 1A2 (Homo sapiens), sequence (P05177 whole entry, looked up): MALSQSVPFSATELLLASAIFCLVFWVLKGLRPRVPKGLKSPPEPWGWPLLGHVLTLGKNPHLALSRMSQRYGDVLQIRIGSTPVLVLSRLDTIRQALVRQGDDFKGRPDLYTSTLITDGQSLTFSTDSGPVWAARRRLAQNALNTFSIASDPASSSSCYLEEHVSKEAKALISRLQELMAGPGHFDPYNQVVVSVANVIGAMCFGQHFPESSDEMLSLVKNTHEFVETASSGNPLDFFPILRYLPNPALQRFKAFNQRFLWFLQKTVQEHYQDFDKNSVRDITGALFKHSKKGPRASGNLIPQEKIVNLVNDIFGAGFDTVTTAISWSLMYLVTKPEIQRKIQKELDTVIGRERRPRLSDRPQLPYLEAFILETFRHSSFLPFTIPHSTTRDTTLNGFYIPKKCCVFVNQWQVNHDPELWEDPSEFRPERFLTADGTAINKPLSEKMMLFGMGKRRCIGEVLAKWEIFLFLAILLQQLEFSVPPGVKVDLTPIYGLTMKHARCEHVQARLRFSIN
In short: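 Inhibition was calculated relative to 57 uM furafylline (full inhibition). The reaction used human CYP1A2 at 20nM with Luciferin-ME at its Km, 100uM, driven by an NADPH-regenerating system for 60 min at room temperature.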

[3] = NFAT Signaling Pathway (AID 444; active = well fitted curve in either direction with a large enough effect, not every such curve was filed as active;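 note: carbachol stimulus at about its EC50 of 1 µM final; % is set by controls: 0 for no effect and ±100 for the full control effect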); details: Jurkat NFAT-bla M1, carbachol, beta-lactamase ratio, 5 h; at 7.69 µM (top of the series) unless noted
In short: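 Jurkat cells with NFAT-driven β-lactamase reporter and co-expressed M1 receptor, stimulated with carbachol (final 1 uM, ~EC50), compound titration, 5 h at 37 °C. CCF4 loaded 1 h at RT; 460/530 nm ratio gave %activity and AC50.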

[4] = Stat Signaling Pathway (AID 446; active = well fitted curve in either direction with a large enough effect, not every such curve was filed as active;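 note: ME-180 cervical cancer cells given 40 pM IL-6 alongside compound; SIE-controlled beta-lactamase reporter measured as 460/530 nm FRET emission ratio; % is set by controls: 0 for no effect and ±100 for the full control effect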); details: ME-180 SIE beta-lactamase reporter, IL-6 stimulated, 5 h; series mostly up to 7.69 µM
In short: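 IL-6/STAT signaling read in ME-180 cells via an SIE beta-lactamase reporter. Stimulus was 40 pM IL-6 (its AC50) for 5 hrs, so both activation and inhibition register.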

[5] = target: Glucocorticoid receptor (Homo sapiens) (UniProt P04150); experiment: GR-GFP Redistribution (AID 450;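 active = compounds whose dose series gives a full or clear partial fitted curve of increased nuclear translocation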; note: potency is the fitted concentration of half-maximal effect); details: U2OS GR-GFP nuclear translocation, laser cytometry, 2 h
Glucocorticoid receptor (Homo sapiens), sequence (P04150 whole entry, looked up, the tested form may be a part): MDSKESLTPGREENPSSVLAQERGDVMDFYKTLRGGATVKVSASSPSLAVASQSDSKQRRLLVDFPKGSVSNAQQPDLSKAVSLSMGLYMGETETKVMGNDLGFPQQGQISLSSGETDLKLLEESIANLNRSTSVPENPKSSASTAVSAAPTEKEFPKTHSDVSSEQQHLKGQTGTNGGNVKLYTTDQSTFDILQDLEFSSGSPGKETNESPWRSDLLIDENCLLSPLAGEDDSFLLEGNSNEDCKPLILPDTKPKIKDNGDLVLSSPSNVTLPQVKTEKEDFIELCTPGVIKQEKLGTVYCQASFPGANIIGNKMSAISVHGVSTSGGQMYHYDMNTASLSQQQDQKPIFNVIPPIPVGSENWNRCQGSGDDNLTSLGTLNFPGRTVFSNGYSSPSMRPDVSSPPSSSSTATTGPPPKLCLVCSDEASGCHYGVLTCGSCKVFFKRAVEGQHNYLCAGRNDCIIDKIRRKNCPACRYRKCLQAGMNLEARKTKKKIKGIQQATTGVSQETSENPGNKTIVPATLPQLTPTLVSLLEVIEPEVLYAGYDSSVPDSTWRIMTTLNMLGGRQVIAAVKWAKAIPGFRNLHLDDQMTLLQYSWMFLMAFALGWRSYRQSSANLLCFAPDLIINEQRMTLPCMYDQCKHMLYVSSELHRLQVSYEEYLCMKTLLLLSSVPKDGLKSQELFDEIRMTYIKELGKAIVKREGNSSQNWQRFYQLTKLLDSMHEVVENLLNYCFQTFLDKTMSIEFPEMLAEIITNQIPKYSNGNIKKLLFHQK

[6] = target: Glucocorticoid receptor (Homo sapiens) (UniProt P04150); experiment: GR-EFC Redistribution (AID 451; calls by dose curve; note: potency is the fitted concentration of half-maximal effect); details: CHO-K1 GR-EFC translocation, beta-gal luminescence, 2 h
In short: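 CHO-K1 cells expressing nuclear EA and GR-ED fragments of b-gal; compounds titrated up to 46 uM final, 2 h at 37 C. GR nuclear translocation read as complemented b-gal luminescence after 1 h RT detection.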

[7] = target: Mitogen-activated protein kinase 10 (Mus musculus) (UniProt Q61831); experiment: JNK3 AlphaScreen Assay (AID 530; active = well fitted curve in either direction with a large enough effect, not every such curve was filed as active;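 note: kinase came from lysate of stimulated human HepG2 cells; signal reports phosphorylation of biotinylated GST-cJun 1-79 at Ser73 with 10 µM ATP; % is set by controls: 0 for no effect and ±100 for the full control effect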); details: JNK3 lysate, c-Jun phosphorylation; series mostly up to 57.1 µM
In short: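 qHTS format: compounds tested as titrations against IL-1beta/TNF-alpha-activated HepG2 lysate JNK3 with biotin-GST-cJun substrate and 10 uM ATP at room temperature. Loss of anti-phospho-cJun AlphaScreen signal indicates inhibition.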

[8] = target: Dual specificity protein kinase CLK4 (Homo sapiens) (UniProt Q9HAZ1); experiment: qHTS Assay for Inhibitors of CDC-like Kinase 4 (Kinase-Glo Assay) (AID 1770); details: recombinant Clk4, Kinase-Glo ATP depletion luminescence; series mostly up to 66.7 µM; note: nearly all actives have a fitted effect of over 65% in size; note: potency is the fitted concentration of half-maximal effect
Dual specificity protein kinase CLK4 (Homo sapiens), sequence (Q9HAZ1 whole entry, looked up): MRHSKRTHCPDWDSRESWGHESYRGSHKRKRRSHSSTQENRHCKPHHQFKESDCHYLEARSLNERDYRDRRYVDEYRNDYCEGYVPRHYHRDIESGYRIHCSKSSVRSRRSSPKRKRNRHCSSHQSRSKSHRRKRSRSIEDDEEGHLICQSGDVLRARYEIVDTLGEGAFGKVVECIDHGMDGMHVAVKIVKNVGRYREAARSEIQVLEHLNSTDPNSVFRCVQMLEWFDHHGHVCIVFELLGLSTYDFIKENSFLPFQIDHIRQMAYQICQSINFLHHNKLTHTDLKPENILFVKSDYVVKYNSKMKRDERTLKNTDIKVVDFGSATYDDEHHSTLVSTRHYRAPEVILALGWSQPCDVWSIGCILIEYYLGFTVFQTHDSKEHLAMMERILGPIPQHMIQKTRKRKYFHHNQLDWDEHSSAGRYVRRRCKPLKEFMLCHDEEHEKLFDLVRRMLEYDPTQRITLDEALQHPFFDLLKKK
In short: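 Clk4 25 nM, RS peptide 100 uM, ATP 1 uM, pH 7.5 Tris, 10 mM MgCl2, 2.5 mM DTT; 4.5 h RT; ATP depletion read by Kinase-Glo luminescence.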

[9] = target: Dual specificity protein kinase CLK4 (Homo sapiens) (UniProt Q9HAZ1); experiment: qHTS Assay for Inhibitors of CDC-like Kinase 4 (ADP-FP Assay) (AID 1795); details: Transcreener ADP fluorescence polarization; series mostly up to 50 µM; note: nearly all actives have a fitted effect of over 60% in size; note: potency is the fitted concentration of half-maximal effect
In short: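 Kinase activity was followed as ADP output, converted from fluorescence polarization with a calibration curve. Reactions ran one hour at low ATP (1 uM) with RS peptide substrate.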

[10] = target: Ubiquitin carboxyl-terminal hydrolase 1 (Homo sapiens) (UniProt O94782); experiment: Inhibitors of USP1/UAF1: Pilot qHTS (AID 504865); details: purified USP1/UAF1, Ub-rhodamine cleavage fluorescence; series mostly up to 54.9 µM; note: nearly all actives have a fitted effect of over 35% in size; note: potency is the fitted concentration of half-maximal effect
Ubiquitin carboxyl-terminal hydrolase 1 (Homo sapiens), sequence (O94782 whole entry, looked up): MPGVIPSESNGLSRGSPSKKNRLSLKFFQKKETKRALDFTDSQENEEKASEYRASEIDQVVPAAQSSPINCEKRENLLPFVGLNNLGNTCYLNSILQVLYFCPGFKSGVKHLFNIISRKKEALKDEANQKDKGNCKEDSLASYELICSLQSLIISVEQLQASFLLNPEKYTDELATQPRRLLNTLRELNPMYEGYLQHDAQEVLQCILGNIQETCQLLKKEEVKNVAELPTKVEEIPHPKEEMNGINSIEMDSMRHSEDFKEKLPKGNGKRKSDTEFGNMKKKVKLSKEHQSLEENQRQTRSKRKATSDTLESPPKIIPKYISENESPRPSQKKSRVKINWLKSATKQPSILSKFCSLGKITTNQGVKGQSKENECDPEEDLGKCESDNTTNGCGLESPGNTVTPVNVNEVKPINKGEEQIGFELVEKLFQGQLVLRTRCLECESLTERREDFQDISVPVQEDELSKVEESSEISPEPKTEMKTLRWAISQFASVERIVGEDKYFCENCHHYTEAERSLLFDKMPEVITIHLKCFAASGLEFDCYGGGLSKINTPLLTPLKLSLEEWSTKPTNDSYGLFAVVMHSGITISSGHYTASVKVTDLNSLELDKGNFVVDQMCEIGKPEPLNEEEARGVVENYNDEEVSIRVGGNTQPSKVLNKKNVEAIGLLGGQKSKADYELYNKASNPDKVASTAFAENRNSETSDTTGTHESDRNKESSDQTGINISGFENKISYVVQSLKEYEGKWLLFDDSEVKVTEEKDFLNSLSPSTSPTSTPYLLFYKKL
In short: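 Enzyme-free wells gave the negative control, while test wells held 1nM USP1/UAF1 preincubated with compound for 15 min at room temperature. Ub-Rho at 150nM final started the reaction, and fluorescence at 480/540 nm was recorded kinetically.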

[11] = AP1 Signaling Pathway (AID 357; active = well fitted curve in either direction with a large enough effect, not every such curve was filed as active;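 note: ME-180 reporter cells stimulated with EGF at its EC50 level; % is set by controls: 0 for no effect and ±100 for the full control effect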); details: ME-180 AP-1-bla reporter, EGF-induced, beta-lactamase ratio, 5 h; at 7.69 µM (top of the series) unless noted
In short: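 In this screen, ME-180 cells in Opti-MEM with 0.5% dialyzed FBS received EC50 EGF and compound titrations for 5 h. AP-1 reporter beta-lactamase was detected via CCF4 ratio, giving AC50 for positive and negative modulators.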

[12] = target: Cytochrome P450 3A4 (Homo sapiens) (UniProt P08684); experiment: qHTS Assay for Activators of Cytochrome P450 3A4 (AID 885); details: recombinant CYP3A4, Luciferin-PPXE luminescence, 60 min; series mostly up to 57.1 µM; note: nearly all actives have a fitted effect of over 65% in size
Cytochrome P450 3A4 (Homo sapiens), sequence (P08684 whole entry, looked up): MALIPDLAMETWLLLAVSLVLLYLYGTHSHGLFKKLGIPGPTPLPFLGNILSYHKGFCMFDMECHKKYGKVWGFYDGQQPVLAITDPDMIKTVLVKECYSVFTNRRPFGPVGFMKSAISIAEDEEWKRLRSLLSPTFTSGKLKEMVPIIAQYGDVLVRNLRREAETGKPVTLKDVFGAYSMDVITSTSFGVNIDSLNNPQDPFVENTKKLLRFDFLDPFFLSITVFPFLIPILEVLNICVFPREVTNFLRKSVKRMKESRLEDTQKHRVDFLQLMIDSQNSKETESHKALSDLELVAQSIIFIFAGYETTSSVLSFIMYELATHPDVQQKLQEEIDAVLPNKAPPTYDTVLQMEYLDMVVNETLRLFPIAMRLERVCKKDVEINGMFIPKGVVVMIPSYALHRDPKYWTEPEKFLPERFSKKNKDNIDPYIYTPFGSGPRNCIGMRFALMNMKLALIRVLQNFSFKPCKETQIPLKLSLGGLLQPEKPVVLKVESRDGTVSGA
In short: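 Quantitative HTS format: compounds preincubated with 20nM human CYP3A4 and Luciferin-PPXE substrate at KM, reaction started by NADPH regeneration, stopped after 60 min, luciferase luminescence read 20 min later.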

[13] = target: Cytochrome P450 2D6 (Homo sapiens) (UniProt P10635); experiment: qHTS Assay for Inhibitors and Substrates of Cytochrome P450 2D6 (AID 891); details: recombinant CYP2D6, luciferin-ME EGE luminescence; series mostly up to 57.1 µM; note: potency is the fitted concentration of half-maximal effect; nearly all actives have a fitted effect of over 60% in size
Cytochrome P450 2D6 (Homo sapiens), sequence (P10635 whole entry, looked up): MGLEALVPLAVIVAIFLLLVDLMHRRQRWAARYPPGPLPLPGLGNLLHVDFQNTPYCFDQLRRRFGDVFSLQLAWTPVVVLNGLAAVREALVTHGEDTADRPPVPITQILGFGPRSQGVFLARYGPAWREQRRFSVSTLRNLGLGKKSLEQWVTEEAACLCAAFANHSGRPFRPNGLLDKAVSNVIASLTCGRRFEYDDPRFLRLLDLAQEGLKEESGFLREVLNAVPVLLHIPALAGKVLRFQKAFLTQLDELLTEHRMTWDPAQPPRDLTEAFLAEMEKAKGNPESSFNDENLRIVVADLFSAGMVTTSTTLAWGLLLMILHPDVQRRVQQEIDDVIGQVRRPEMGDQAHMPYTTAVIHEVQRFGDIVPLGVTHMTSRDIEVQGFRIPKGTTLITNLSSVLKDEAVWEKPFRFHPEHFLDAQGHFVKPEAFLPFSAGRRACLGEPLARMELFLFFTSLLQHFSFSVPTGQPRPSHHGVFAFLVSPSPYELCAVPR
In short: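 Human CYP2D6 (5 nM) with 30 uM Luciferin-ME EGE (at Km) in 100 mM KPO4, compound preincubated 10 min, then NADPH regeneration system for 60 min at room temperature. Luciferin read by luminescence; normalized to 1.43 uM quinidine.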

[14] = target: Cytochrome P450 3A4 (Homo sapiens) (UniProt P08684); experiment: qHTS Assay for Inhibitors and Substrates of Cytochrome P450 3A4 (AID 884); details: recombinant CYP3A4, Luciferin-PPXE luminescence; series mostly up to 57.1 µM; note: potency is the fitted concentration of half-maximal effect; nearly all actives have a fitted effect of over 50% in size
In short: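 20 nM human CYP3A4 with 25 uM Luciferin-PPXE (at KM) in 200 mM KPO4, preincubated 10 min with compound; NADPH regeneration started a 60 min RT reaction. Luciferin detected by luminescence, normalized to 57 uM ketoconazole as full inhibition.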

[15] = target: Cytochrome P450 2C19 (Homo sapiens) (UniProt P33261); experiment: qHTS Assay for Inhibitors and Substrates of Cytochrome P450 2C19 (AID 899); details: recombinant CYP2C19, luciferin-H EGE luminescence; series mostly up to 57.1 µM; note: potency is the fitted concentration of half-maximal effect; nearly all actives have a fitted effect of over 60% in size
In short: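 Luminescent read-out of luciferin formed from Luciferin-H EGE (10uM, equal to KM). Enzyme 5nM in 50mM KPO4; compound added, 10 min at 37C, then NADPH regenerating system for 60 min at 37C. Full inhibition defined by 57uM ketoconazole.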

[16] = target: 3',5'-cyclic-AMP phosphodiesterase 4B (Homo sapiens) (UniProt Q07343); experiment: qHTS Assay for Inhibitors of PDE-IV (AID 607; active = well fitted activation curve with a large enough effect in the main read-out, with a control signal flat, not every such curve was filed as active; note: % of control where 0% means no effect); details: HEK293 ACTOne CNG channel cells, membrane potential fluorescence; series mostly up to 22.9 µM
3',5'-cyclic-AMP phosphodiesterase 4B (Homo sapiens), sequence (Q07343 whole entry, looked up): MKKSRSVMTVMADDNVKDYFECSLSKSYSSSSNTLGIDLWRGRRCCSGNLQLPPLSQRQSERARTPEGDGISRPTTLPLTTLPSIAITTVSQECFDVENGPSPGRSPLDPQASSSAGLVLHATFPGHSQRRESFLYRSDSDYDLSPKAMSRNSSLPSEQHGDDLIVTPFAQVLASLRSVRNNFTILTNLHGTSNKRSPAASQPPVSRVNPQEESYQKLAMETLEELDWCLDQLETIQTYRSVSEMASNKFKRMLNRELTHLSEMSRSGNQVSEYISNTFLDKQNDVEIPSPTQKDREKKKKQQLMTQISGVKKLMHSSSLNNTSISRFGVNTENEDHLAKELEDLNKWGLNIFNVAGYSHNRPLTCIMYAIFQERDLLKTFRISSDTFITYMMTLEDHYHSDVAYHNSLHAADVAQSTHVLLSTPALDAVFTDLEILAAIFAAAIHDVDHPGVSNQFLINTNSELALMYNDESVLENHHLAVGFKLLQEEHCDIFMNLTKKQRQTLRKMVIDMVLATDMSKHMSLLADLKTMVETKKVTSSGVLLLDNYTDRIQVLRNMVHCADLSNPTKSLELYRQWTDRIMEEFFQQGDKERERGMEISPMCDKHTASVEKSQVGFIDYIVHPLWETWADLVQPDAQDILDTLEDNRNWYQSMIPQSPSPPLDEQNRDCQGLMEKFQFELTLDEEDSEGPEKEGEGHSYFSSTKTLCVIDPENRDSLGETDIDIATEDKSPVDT
In short: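 Live HEK293 cells with a modified cyclic nucleotide-gated (CNG) channel report intracellular cAMP via membrane-potential dye fluorescence (ex 535/em 590 nm). Endogenous PDE-IV was targeted. Compounds were tested at up to 22.9 uM final; RO 20-1724 100 uM served as control.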

[17] = target: Cytochrome P450 2C9 (Homo sapiens) (UniProt P11712); experiment: qHTS Assay for Inhibitors and Substrates of Cytochrome P450 2C9 (AID 883); details: recombinant CYP2C9, luciferin-H luminescence, 60 min; series mostly up to 57.1 µM; note: % is set by controls: 0 for no effect and ±100 for the full control effect; nearly all actives have a fitted effect of over 60% in size
In short: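 10nM CYP2C9 + 100uM Luciferin-H (=KM), 25mM KPO4; cpd 10 min 37C; NADPH regen, 60 min 37C; stop/detect with P450 Glo-Buffer 20 min; luminescence. Norm. to 57uM sulphaphenazole as full inhibition.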

[18] = qHTS Assay for Identification of Small Molecule Agonists for Hypoxia Response Element Signaling Pathway (AID 914; active = well fitted activation curve with a large enough effect in the signal ratio, with a control signal flat, not every such curve was filed as active; the % refers to the signal ratio; note: % of control where 0% means no effect); details: ME-180 (cervical carcinoma) HRE-bla reporter, beta-lactamase ratio, CoCl2, 17 h; activation: hits give high values
In short: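 In Opti-MEM containing 0.5% dialyzed FBS and 10 mM HEPES, ME-180 HRE-bla cells received a compound titration and EC50 CoCl2. They were incubated 17 hours, then CCF4-loaded 2.5 hours at room temperature before ratio reading.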

Structure (SMILES) | Potency [1] | Potency [2] | activity change, negative = inhibition [3] | outcome [4] | Potency [5] | Potency [6] | Potency [7] | Potency [8] | Potency [9] | Potency [10] | activity change, negative = inhibition [11] | outcome [12] | Potency [13] | Potency [14] | Potency [15] | Potency [16] | Potency [17] | activation [18]
CN(Cc1ccco1)c1nc(-c2cccnc2)nc2ccccc12 | > 11.4 µM | 0.316 µM (active) | -25.8% | inactive | > 46 µM | > 46 µM | inactive | 15.8 µM (active) | 12.6 µM (active) | inactive |  |  |  |  |  |  |  | 
CCNc1ncc2nc(-c3ccccc3)c(=O)n(CCC#N)c2n1 | > 11.4 µM | 3.16 µM (active) | 27.9% |  | > 9.22 µM | > 46 µM | inactive | inactive | inactive | inactive | -3.6% | inactive | 0.501 µM (active) |  |  |  |  | 
FC(F)(F)c1ccccc1-c1nc(NCc2cccnc2)c2ccccc2n1 | > 11.4 µM | 2 µM (active) | 3.45% |  | > 46 µM | > 46 µM | inactive | inactive | inactive | 12.6 µM (active) | 5.72% | inactive |  | 2 µM (active) | 3.98 µM (active) |  |  | 
N#CCCn1c(=O)c(-c2ccc(Cl)cc2)nc2cnc(N3CCOCC3)nc21 | > 11.4 µM | 15.8 µM (active) | 5.23% | inactive | > 9.22 µM | > 46 µM | inactive | inactive | inactive | inactive | 0.155% |  |  |  |  | inactive | inactive | 22.6%
COc1ccccc1-c1nc(Nc2ccncc2)c2ccccc2n1 |  | 0.316 µM (active) |  | inactive | > 46 µM | > 46 µM | inactive | 14.1 µM (active) | 14.1 µM (active) | inactive | -6.27% | inactive |  |  |  |  |  | 
CN1CCN(c2ncnc3ccc(-c4ccccc4C(F)(F)F)cc23)CC1 | > 11.4 µM |  | -19.6% | inactive | > 46 µM |  | inactive | inactive | inactive | inactive |  |  |  |  |  | inactive |  | 
O=c1c(CCc2ccccc2)nc2cnc(Oc3ccccc3)nc2n1C1CC1 | > 11.4 µM |  | -5.31% | inactive | > 9.22 µM | > 46 µM |  | inactive | inactive | inactive | -15.6% | inactive |  |  |  |  |  | 
COCCn1c(=O)c(CCc2ccccc2)nc2cnc(OCc3ccccc3)nc21 |  |  | 4.34% | inactive | > 9.22 µM | > 46 µM |  | inactive | inactive | inactive | -21.6% |  |  |  |  |  |  | 
COc1ccc(CNc2ncncc2-c2ccccc2OC)c(OC)c1 | > 11.4 µM | 5.01 µM (active) | -12.1% | inactive | > 46 µM |  | inactive | inactive | inactive | inactive | -23.4% | inactive |  | 0.316 µM (active) | 2 µM (active) |  |  | 
Cc1nc2cnc(Oc3cccc(Cl)c3)nc2n(Cc2ccc(F)cc2)c1=O | > 11.4 µM |  | -21.7% | inactive | > 9.22 µM | > 46 µM | inactive | inactive | inactive | inactive |  |  |  |  |  | inactive |  | 
COc1ccc(Oc2ncc3nc(-c4cccc(C#N)c4)c(=O)n(Cc4cccc(OC)c4)c3n2)cc1 | > 11.4 µM | inactive | -6.12% | inactive | > 9.22 µM | > 46 µM | inactive | inactive | inactive | inactive | 7.45% | inactive |  | 2 µM (active) |  | inactive |  | 
COc1ccccc1CNc1ncncc1-c1ccc2c(c1)OCO2 | > 11.4 µM | 0.158 µM (active) | -11.1% | inactive | > 46 µM |  | inactive | 2.24 µM (active) | 1 µM (active) | inactive | -21.5% | inactive | 2.51 µM (active) | 0.199 µM (active) |  |  |  | 
CN(C)c1nc(-c2ccc3c(c2)OCO3)nc2ccccc12 | > 11.4 µM |  | -16.9% |  | > 46 µM |  | inactive | inactive | inactive |  | 9.5% |  |  |  |  | inactive |  | 
COc1cccc(-c2nc(NC3CC3)c3ccccc3n2)c1 | 2.73 µM (active) |  | 1.07% |  | > 46 µM | > 46 µM | inactive | 7.08 µM (active) | 2.82 µM (active) |  | -6.5% | inactive | 7.94 µM (active) | 1.26 µM (active) |  |  |  | 
COc1ccccc1-c1ccc2ncnc(N3CCNCC3)c2c1 | > 11.4 µM |  | 5.04% |  | > 46 µM | > 46 µM | inactive | 4.47 µM (active) | 7.94 µM (active) | inactive | 4.97% |  |  |  |  | inactive |  | 
